SKOV3 invasion = Primary qHTS assay for Inhibitors of ovarian cancer metastasis using an organotypic tumor microenvironment (TME) model; Potency, µM (series often up to 45.8 µM), for inactives: at the top dose activity change, negative = inhibition, hits mostly inhibitors; SKOV3ip1-GFP adhesion/invasion on 3D omental model, fluorescence; 0.1% of 46,000 active;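 note: potency is the fitted concentration of half-maximal effect; plate controls were DMSO wells for no effect and tomatine positive control wells for full effect; nearly all actives have a fitted effect of over 65% in size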
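Adhesion/invasion was scored as fixed GFP-labeled SKOV3ip1 cell counts (488/509 nm), normalized to DMSO and tomatine controls. Cancer cells in serum-free medium, with four compound doses (0.36-46 umol/L), sat 2 hr at RT then 16 hr at 37 C on a 48 hr fibroblast/mesothelial/ECM culture.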
PMP22 txn = Cell-based coincidence reporter assay to measure PMP22 gene transcription in S16 Pmp22-F2sN cells - Primary screen; Potency, µM (highest dose often 57.5 µM), inactives show at the top dose activity change, negative = inhibition, usual class: inhibitors; S16 Pmp22-F2sN Schwann cells, FLuc/NLuc coincidence luminescence, 24 h; AID 1508649, 2021; 2% of 43,000 active; active = clear falling dose curves in both reporters; inconclusive = both reporters move, but less clearly or upward; inactive = either reporter flat; the % is the NLuc reporter signal; note: potency is the fitted concentration of half-maximal effect; % is set by controls: 0 for no effect and ±100 for the full control effect
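Rat S16 Pmp22-F2sN cells, 500-1,000/well in phenol red-free DMEM + 10% FBS, compound-treated 24 h (37C, 5% CO2). Luminescence: FLuc read, Stop&Glo added, NLuc read.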
S16 F2sN tox = Cell viability qHTS assay in S16 Pmp22-F2sN cells; S16 Pmp22-F2sN Schwann cells viability, CellTiter-Glo, 24 h; Potency, µM (highest dose often 57.5 µM), without a hit: at the top dose activity change, negative = cytotoxicity, hits mostly cytotoxic; 0.48% of 43,000 active; AID 1508642, 2021; note: potency is the fitted concentration of half-maximal effect; % is set by controls: 0 for no effect and ±100 for the full control effect; nearly all actives have a fitted effect of over 65% in size
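S16 Pmp22-F2sN Schwann cells (500-1,000/well) in phenol-red-free DMEM with 10% FBS received 23 nL compound by pin tool for 24 h at 37 °C. Viability was then read as CellTiter-Glo luminescence after 15 min at room temperature.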
p53null 32C kill = qHTS Screen for Compounds that Selectively Target Cancer Cells with p53 Mutations: Cytotoxicity of p53 Null Cells at the Permissive Temperature. AID 903, 2007. Potency, µM (series often up to 46.1 µM), for the others: at the top dose activity change, negative = cytotoxicity, hits mostly cytotoxic. 0.62% of 55,000 active. H1299-neo p53 null cells, ATP luminescence, 24 h, 32C;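 note: potency is the fitted concentration of half-maximal effect; 0% = DMSO only and -100% = full killing by 100 µM tamoxifen; nearly all actives have a fitted effect of over 55% in size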
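We seeded p53-null H1299-neo cells, incubated them overnight at 37C, and added compounds across a range up to 46 uM. After 24 hours at 32C, ATP reagent was applied for 20 min at room temperature and luminescence recorded.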
p53null 39C kill = qHTS Screen for Compounds that Selectively Target Cancer Cells with p53 Mutations: Cytotoxicity of p53 Null Cells at the Nonpermissive Temperature. Potency, µM (series often up to 46.1 µM), without a hit: top-dose activity, negative = cell killing, hits mostly cytotoxic. H1299 p53-null (neo) cells, 39C, ATPlite viability, 24 h. 0.97% of 55,000 active;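 note: potency is the fitted concentration of half-maximal effect; 0% = DMSO only and -100% = full killing by 100 µM tamoxifen; nearly all actives have a fitted effect of over 50% in size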
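Cells seeded at 600/well, 37C overnight. Compound added (up to 46 uM), plates shifted to 39C for 24 hr. ATPlite added, luminescence read after 20 min at room temperature.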
pS6 MEF inh = Acumen qHTS Assay for Inhibitors of the mTORC1 Signaling Pathway in MEF (Tsc2-/-, p53-/-) Cells: Sytravon. Tsc2-/- p53-/- MEF, phospho-rpS6 immunofluorescence/PI, 24 h. Potency, µM (titrated, usually from 38.3 µM), for inactives: top-dose activity change, negative = inhibition, hits mostly inhibitors. 0.78% of 44,000 active. AID 493208, 2011;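 note: potency is the fitted concentration of half-maximal effect; plate controls were DMSO for no effect and rapamycin for full effect; nearly all actives have a fitted effect of over 50% in size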
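Plate MEFs (Tsc2-/-, p53-/-, empty vector) in DMEM/10% FBS; after 24 h add compound, incubate 24 h at 37 degree Celsius; fix in PFA/TX-100, block, stain phospho-rpS6 and 10 uM PI; scan at 488 nm; report % positive cells.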
NLuc saturating = Biochemical NLuc saturation counterscreen for small molecule modulators of PMP22 gene expression - Nano-Glo assay | shares compounds with PMP22 txn | Secreted NLuc enzyme (filtered S16 cell medium), Nano-Glo luminescence | Potency, µM (top dose mostly 57.5 µM), for inactives: at the top dose activity change, negative = inhibition, actives largely listed as inhibitors | 4% of 690 active | AID 1508638, 2021; note: potency is the fitted concentration of half-maximal effect; % is set by controls: 0 for no effect and ±100 for the full control effect
NLuc Km ctr = Biochemical coelenterazine-based NLuc counterscreen for small molecule modulators of PMP22 gene expression - Km assay; Potency, µM (doses to about 57.5 µM), for inactives: top-dose activity change, negative = inhibition, most hits filed as inhibitors; secreted NLuc enzyme, coelenterazine luminescence, Km conditions; AID 1508639, 2021; 5% of 690 active; shares compounds with PMP22 txn; note: potency is the fitted concentration of half-maximal effect; % is set by controls: 0 for no effect and ±100 for the full control effect
FLuc ctr PMP22 = Biochemical FLuc counterscreen for small molecule modulators of PMP22 gene expression; Potency, µM (series often up to 57.5 µM), for inactives: at the highest dose activity, negative = inhibition, hits mostly inhibitors; purified P. pyralis FLuc, luminescence, 10 min; 690 tested, under 10 active; shares compounds with PMP22 txn; AID 1508640, 2021; note: % of control where 0% means no effect
Target sequence (P08659 whole entry, looked up): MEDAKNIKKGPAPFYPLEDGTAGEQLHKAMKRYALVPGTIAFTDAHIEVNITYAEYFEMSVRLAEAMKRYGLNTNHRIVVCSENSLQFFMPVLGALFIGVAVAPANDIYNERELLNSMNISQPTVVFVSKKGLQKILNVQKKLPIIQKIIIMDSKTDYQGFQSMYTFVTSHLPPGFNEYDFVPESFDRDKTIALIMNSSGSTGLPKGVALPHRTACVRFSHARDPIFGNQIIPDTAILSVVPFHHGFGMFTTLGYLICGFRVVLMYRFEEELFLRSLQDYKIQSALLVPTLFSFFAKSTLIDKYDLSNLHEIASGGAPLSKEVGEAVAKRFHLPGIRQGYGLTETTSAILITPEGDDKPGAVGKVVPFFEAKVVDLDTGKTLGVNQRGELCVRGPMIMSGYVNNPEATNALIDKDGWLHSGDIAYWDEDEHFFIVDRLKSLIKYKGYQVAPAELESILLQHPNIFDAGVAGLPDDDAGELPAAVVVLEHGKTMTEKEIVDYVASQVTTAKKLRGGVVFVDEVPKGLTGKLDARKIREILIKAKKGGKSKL
S16 F2sN tox cnf = Cell viability qHTS assay in S16 Pmp22-F2sN cells - Confirmatory screen | shares compounds with PMP22 txn | S16 Schwann cells viability, CellTiter-Glo ATP luminescence, 24 h | Potency, µM (titrated, usually from 57.5 µM), inactives show at the top dose activity change, negative = viability loss, usual class: cytotoxic | 7% of 690 active | AID 1508641, 2021; note: potency is the fitted concentration of half-maximal effect; % is set by controls: 0 for no effect and ±100 for the full control effect
PMP22 txn cnf = Cell-based coincidence reporter assay to measure PMP22 gene transcription in S16 Pmp22-F2sN cells - Confirmatory screen | 22% of 690 active | shares compounds with PMP22 txn | Potency, µM (doses to about 57.5 µM), inactives show at the highest dose activity change, negative = inhibition, most hits filed as inhibitors | AID 1508646, 2021 | S16 Schwann cells Pmp22-F2sN, dual luciferase, 24 h; active = clear falling dose curves in both reporters; inconclusive = both reporters move, but less clearly or upward; inactive = either reporter flat; the % is the FLuc reporter signal; note: potency is the fitted concentration of half-maximal effect
* marks the source's active call; other numbers are inactive results. Only some compounds are listed: those with a hit (about 3% of all), similar ones and a draw of the others. Unless noted, calls come from the whole dose curve; as a rule, active = well fitted curve in the direction sought with a large enough effect; inconclusive = small, poorly fitted or top-dose-only effect, or another doubt; inactive = no such curve, though single readings can be large; an effect the other way counts as inactive or inconclusive.

Results for CCc1ccccc1NC(=O)c1cc2c(Cl)nc3ccccc3c2s1 ?
SKOV3 invasion: inactive; PMP22 txn: 10.1µM*; S16 F2sN tox: 16.1%; p53null 32C kill: -2.4%; p53null 39C kill: 12.5%; pS6 MEF inh: -0.8%; NLuc saturating: -16.9%; NLuc Km ctr: inconclusive; FLuc ctr PMP22: -0.6%; S16 F2sN tox cnf: 2.7%; PMP22 txn cnf: 5.1%

Results for Cc1ccc(C)c(Nc2cc(C(=O)NCCCN(C)C3CCCCC3)c3ccccc3n2)c1 ?
SKOV3 invasion: inconclusive; PMP22 txn: inconclusive; S16 F2sN tox: inconclusive; p53null 32C kill: 7.5%; p53null 39C kill: inconclusive; pS6 MEF inh: inconclusive

What do the screens show for `O=C(NCCSc1c(-c2ccccc2)[nH]c2ccccc12)c1ccc(S(=O)(=O)N2CCOCC2)cc1`?
SKOV3 invasion: -22.2%; PMP22 txn: 9.46µM*; S16 F2sN tox: -27.0%; p53null 32C kill: 18.7%; p53null 39C kill: -10.0%; pS6 MEF inh: -16.8%; NLuc saturating: -13.5%; NLuc Km ctr: -15.6%; FLuc ctr PMP22: 7.3%; S16 F2sN tox cnf: -19.8%; PMP22 txn cnf: -8.9%

How did Cc1cc(Nc2ccc(F)cc2)nc(-n2nc(C)cc2C)n1 do in these assays?
SKOV3 invasion: 0.3%; PMP22 txn: inconclusive; S16 F2sN tox: inconclusive; p53null 32C kill: -12.0%; p53null 39C kill: -7.1%; pS6 MEF inh: -0.5%; NLuc saturating: inconclusive; NLuc Km ctr: -12.2%; FLuc ctr PMP22: -8.5%; S16 F2sN tox cnf: inconclusive; PMP22 txn cnf: 16.5µM*

How did COC(=O)CN(c1ccccc1)S(=O)(=O)c1ccc(F)cc1 do in these assays?
p53null 32C kill: 0.6%; p53null 39C kill: 6.3%

Results for O=C(CCCCn1c(=O)c2ccccc2n(CC(=O)Nc2ccc(F)cc2F)c1=O)NCc1ccccc1Cl ?
SKOV3 invasion: inactive; PMP22 txn: 16.3µM*; S16 F2sN tox: 18.1%; p53null 32C kill: 12.8%; p53null 39C kill: -1.0%; pS6 MEF inh: -1.7%; NLuc saturating: -4.1%; NLuc Km ctr: -5.0%; FLuc ctr PMP22: 0.6%; S16 F2sN tox cnf: -7.9%; PMP22 txn cnf: inconclusive

Results for CCN(CC)S(=O)(=O)c1ccc(C(=O)NCCSc2c(-c3ccc(OC)cc3)[nH]c3ccccc23)cc1 ?
SKOV3 invasion: -14.7%; PMP22 txn: 2.99µM*; S16 F2sN tox: -14.9%; p53null 32C kill: 8.2%; p53null 39C kill: 13.7%; pS6 MEF inh: -11.3%; NLuc saturating: -24.4%; NLuc Km ctr: -0.5%; FLuc ctr PMP22: -2.3%; S16 F2sN tox cnf: -23.6%; PMP22 txn cnf: -11.8%

How did Cc1ccccc1CN1C(=O)C(O)(c2c[nH]c3ccccc23)c2cc(Cl)ccc21 (centres undefined) do in these assays?
SKOV3 invasion: -24.0%; PMP22 txn: inconclusive; S16 F2sN tox: 1.3%; p53null 32C kill: inconclusive; p53null 39C kill: inconclusive; pS6 MEF inh: inconclusive

Results for CCCCNc1nc2c(S(=O)(=O)c3ccc(Cl)cc3)nnn2c2ccsc12 ?
SKOV3 invasion: 16.4%; PMP22 txn: 20µM*; S16 F2sN tox: -0.1%; p53null 32C kill: 0.3%; p53null 39C kill: -8.1%; pS6 MEF inh: 4.9%; NLuc saturating: -13.9%; NLuc Km ctr: inconclusive; FLuc ctr PMP22: 3.7%; S16 F2sN tox cnf: -2.9%; PMP22 txn cnf: -19.1%

How did CCOc1ccccc1Nc1sc(C(=O)c2ccc(Cl)cc2)c(N)c1C#N do in these assays?
SKOV3 invasion: 12.7%; PMP22 txn: 15µM*; S16 F2sN tox: 1.2%; p53null 32C kill: -7.0%; p53null 39C kill: 11.1%; pS6 MEF inh: -2.8%; NLuc saturating: -0.2%; NLuc Km ctr: 3.9%; FLuc ctr PMP22: -2.5%; S16 F2sN tox cnf: 0.6%; PMP22 txn cnf: -1.6%

What do the screens show for `CCS(=O)(=O)Nc1ccc2[nH]c(O)c(C(=Nc3ccc(CN4CCCCC4)cc3)c3ccccc3)c2c1`?
SKOV3 invasion: 33.2%

Results for O=c1c2cc3c(cc2nc2sc(Nc4ccccc4)nn12)OCO3 ?
SKOV3 invasion: -5.0%; PMP22 txn: -3.8%; S16 F2sN tox: 15.0%; p53null 32C kill: 10µM*; p53null 39C kill: 6.31µM*; pS6 MEF inh: 3.7%
